HttQ103 aggreg – inhibitors of mutant huntingtin aggregate formation in PC12 cells; PC12 HttQ103-GFP aggregates, Acumen cytometry, 40 h; Potency, µM (series often up to 46.1 µM), for the others: at the highest dose activity change, negative = inhibition, most hits filed as inhibitors; 1.1% of 220,000 active; AID 1688; also: potency is read from the fitted curve at half-maximal effect; % is scaled to controls: 0 for no effect and ±100 for the full control effect; nearly all actives have a fitted effect of over 60% in size
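Ecdysone-promoter PC12 model expressing HTT exon 1 Q103 fused to GFP, induced by tebufenozide at 100 nM final. Compounds titrated; aggregates sized 1–25 µm scored on a 488 nm laser cytometer.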
HPGD inh – HPGD (human) dehydrogenase inhibition; P15428; purified HPGD, NADH fluorescence kinetic, PGE2 substrate; Potency, µM, inactives show at the top dose activity change, negative = inhibition, usual class: inhibitors; 4.3% of 150,000 active; AID 894; active = well fitted inhibition curve with a large enough effect, not every such curve was filed as active; inconclusive = small, poorly fitted or top-dose-only effect, or another doubt; inactive = no such curve, though single readings can be large or run the other way; also: potency is read from the fitted curve at half-maximal effect; % is scaled to controls: 0 for no effect and ±100 for the full control effect
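20 nM HPGD preincubated 15 min at room temperature with compound in 50 mM Tris-HCl pH 8, 0.01% Tween 20. Started with 1 mM NAD+ and 30 uM prostaglandin E2; NADH fluorescence (360/450 nm) read 5 times over 30-s intervals, last minus first.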
IMPase cell inh – IMPase inhibition in cells. P97697. CHO-M1 cells, IP1 accumulation, HTRF TR-FRET ratio. inhibition (IP1 accumulation), % at 46.1 µM. 120,000 tested, under 10 active; active = well fitted curve in the direction sought with a large enough effect in the signal ratio, not every such curve was filed as active; inconclusive = small, poorly fitted or top-dose-only effect, or a change in a side signal; inactive = no such curve, though single readings can be large or run the other way; the % refers to the signal ratio;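 also: cells stimulated with carbachol in lithium chloride buffer; plate controls were DMSO basal wells for no effect and reference inhibitor wells for full effect; higher means more IMPase inhibition seen as more IP1 and lower FRET ratio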
Target sequence (P97697 whole entry, looked up): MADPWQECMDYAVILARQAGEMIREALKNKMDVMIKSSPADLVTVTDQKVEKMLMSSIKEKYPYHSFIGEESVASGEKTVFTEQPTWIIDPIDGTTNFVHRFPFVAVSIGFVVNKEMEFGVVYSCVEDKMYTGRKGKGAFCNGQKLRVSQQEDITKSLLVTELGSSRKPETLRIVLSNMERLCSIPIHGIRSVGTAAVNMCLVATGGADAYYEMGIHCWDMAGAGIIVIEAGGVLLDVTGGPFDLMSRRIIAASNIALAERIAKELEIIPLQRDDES
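Measured: the HTRF emission ratio (665/620 nm) plus the 620 nm donor channel, each fitted to the Hill equation to give AC50. Cells were CHO-M1 given compounds up to 46 uM and a 30 min carbachol stimulation at 37C.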
IMPase Li cell – cell-permeable IMPase inhibitors with lithium potentiation; CHO-M1 cells, IP1 TR-FRET (IP-One), carbachol + lithium; Potency, µM (top dose mostly 59.4 µM), without a hit: at the top dose activity, negative = IMPase inhibition, actives largely listed as inhibitors; 0.35% of 210,000 active; AID 1457;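 also: IP1 builds up when IMPase is blocked and the TR-FRET signal falls; potency is read from the fitted curve at half-maximal effect; plate controls were basal vehicle for no effect and high inhibitor control for full effect; nearly all actives have a fitted effect of over 50% in size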
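CHO cells stably expressing M1 receptor (2000/well) were cultured 16–30 h, then exposed to compounds with a small lithium addition for 30 min at 37C. IP1 was measured by TR-FRET competition; AC50 from Hill fits.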
HTT cytoprotect – protects HTT-Q103 PC12 cells, measured by ATP | PC12 HTT-Q103 induced, cytoprotection, ATP luminescence, 40 h | Potency, µM (top dose mostly 56.4 µM), without a hit: cytoprotection (ATP increase), usual class: activators | 0.14% of 230,000 active; also: potency is read from the fitted curve at half-maximal effect; % of control where 0% means no effect; nearly all actives have a fitted effect of over 45% in size
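Huntington model: PC12 line, ecdysone-inducible HTTQ103 exon1–GFP, tebufenozide 100 nM. Test articles in a dose series. Endpoint luminescence from cellular ATP.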
ALDH1A1 block – inhibitors of human aldehyde dehydrogenase 1A1; P00352; Purified ALDH1A1, NADH fluorescence, propionaldehyde substrate; Potency, µM (highest dose often 75.3 µM), for the others: at the highest dose activity, negative = inhibition, actives largely listed as inhibitors; 7.3% of 220,000 active; active = well fitted inhibition curve with a large enough effect, not every such curve was filed as active; inconclusive = small, poorly fitted or top-dose-only effect, or another doubt; inactive = no such curve, though single readings can be large or run the other way;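 also: potency is read from the fitted curve at half-maximal effect; plate controls were no enzyme wells and a reference inhibitor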
Target sequence (P00352 whole entry, looked up): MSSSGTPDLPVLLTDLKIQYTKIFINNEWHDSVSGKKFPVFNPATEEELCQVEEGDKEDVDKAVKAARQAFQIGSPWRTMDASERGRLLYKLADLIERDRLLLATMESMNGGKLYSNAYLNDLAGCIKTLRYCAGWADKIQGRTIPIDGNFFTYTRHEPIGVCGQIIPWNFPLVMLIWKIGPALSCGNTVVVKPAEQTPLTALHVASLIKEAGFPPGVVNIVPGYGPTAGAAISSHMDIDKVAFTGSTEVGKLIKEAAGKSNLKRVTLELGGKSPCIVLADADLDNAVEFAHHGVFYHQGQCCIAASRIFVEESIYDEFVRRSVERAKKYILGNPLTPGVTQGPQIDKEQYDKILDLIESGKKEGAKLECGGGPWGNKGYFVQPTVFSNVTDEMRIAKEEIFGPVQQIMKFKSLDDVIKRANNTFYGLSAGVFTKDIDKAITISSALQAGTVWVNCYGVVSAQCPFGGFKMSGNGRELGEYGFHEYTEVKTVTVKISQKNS
Active calls of the source: *; [ ] = remark or other dose. Shown are actives, neighbours in structure and some others; about 9.4% of the full set was active somewhere. Unless noted, calls follow the shape of the dose curve; as a rule, active = well fitted curve in the direction sought with a large enough effect; inconclusive = small, poorly fitted or top-dose-only effect, or another doubt; inactive = no such curve, though single readings can be large; an effect the other way counts as inactive or inconclusive.

What do the screens show for `Cc1ccc(C)c(Nc2nnc(-n3nc(C)cc3C)c3ccccc23)c1`?
IMPase cell inh: 7

How did CC/C=C\C/C=C\C/C=C\C/C=C\C/C=C\C/C=C\CCC(N)=O do in these assays?
HPGD inh: -7%; IMPase Li cell: 17%; HTT cytoprotect: -8%; ALDH1A1 block: -7%

Results for C=CCn1c(=S)[nH]c2sc3c(c2c1=O)CCC3 ?
HttQ103 aggreg: -9%; HPGD inh: 32µM*; IMPase cell inh: -11; IMPase Li cell: 0%; HTT cytoprotect: -9%[10 µM]; ALDH1A1 block: 11µM*

What do the screens show for `CCCCOc1ccc(CNC(=S)N/N=C/c2ccc(OC)c(OC)c2)cc1`?
HttQ103 aggreg: 1%[9.22 µM]; HPGD inh: 16µM*; IMPase cell inh: -4; IMPase Li cell: 6%[38.3 µM]; HTT cytoprotect: -12%; ALDH1A1 block: -5%

How did COc1ccc(-c2nsc(SCC(=O)Nc3ccc4c(c3)OCO4)n2)cc1 do in these assays?
HttQ103 aggreg: 5%; HPGD inh: -17%; IMPase Li cell: inconclusive; HTT cytoprotect: 11%[10 µM]; ALDH1A1 block: 5%

How did O=[N+]([O-])c1ccc(O)c(-c2nc(-c3ccccc3)c(-c3cccs3)[nH]2)c1 do in these assays?
HttQ103 aggreg: 7.9µM*; HPGD inh: -18%; IMPase cell inh: 4; IMPase Li cell: 8%[38.3 µM]; HTT cytoprotect: -57%; ALDH1A1 block: inconclusive

How did CCc1cc(C(=O)Cc2nc3ccccc3s2)c(O)cc1OCC(=O)O do in these assays?
HttQ103 aggreg: 6%[9.22 µM]; HTT cytoprotect: 8%[10 µM]; ALDH1A1 block: 1%

What do the screens show for `CCOC(=O)CSc1nc(-c2ccc(OC)cc2)ns1`?
HttQ103 aggreg: 8%; HPGD inh: 35µM*; IMPase cell inh: -8[1.84 µM]; IMPase Li cell: 26%[38.3 µM]; HTT cytoprotect: 29%[10 µM]; ALDH1A1 block: 25µM*

What do the screens show for `CCN(CC)S(=O)(=O)c1ccc(NC(=O)CN(c2ccccc2)S(=O)(=O)N(C)C)cc1`?
IMPase cell inh: 0

What do the screens show for `C=CCN1C(=O)/C(=N/n2cnnc2)c2ccccc21`?
HttQ103 aggreg: 0%; HPGD inh: -6%; IMPase cell inh: 2; IMPase Li cell: 17%[38.3 µM]; HTT cytoprotect: -20%; ALDH1A1 block: 0.063µM*

Results for Cc1ccc(/C=C/C(=O)Nc2cc(=O)n(C)c(=O)n2C)o1 ?
HttQ103 aggreg: 17%; HPGD inh: -11%; IMPase Li cell: 6%; HTT cytoprotect: 21%[0.074 µM]; ALDH1A1 block: 22µM*

How did C=CCNC(=O)c1sc(-c2ccccc2)nc1C do in these assays?
HttQ103 aggreg: -7%; IMPase Li cell: 10%; HTT cytoprotect: -29%; ALDH1A1 block: 5%

How did O=C1OC(c2ccc(Cl)cc2)/C(=C(/O)c2ccccc2)C1=O (configuration not stated) do in these assays?
HttQ103 aggreg: 13%; HPGD inh: -13%; IMPase cell inh: -4; IMPase Li cell: -15%[38.3 µM]; HTT cytoprotect: -7%; ALDH1A1 block: 7.9µM*

Results for CC(=O)Oc1ccc(N2C(=O)CC(N3CCOCC3)C2=O)cc1 (configuration not stated) ?
HttQ103 aggreg: 5%; HPGD inh: -5%; IMPase cell inh: -5; IMPase Li cell: -21%[38.3 µM]; HTT cytoprotect: 1%[10 µM]; ALDH1A1 block: 32µM*

What do the screens show for `COc1ccc(O)c(N)c1`?
HttQ103 aggreg: -19%; IMPase Li cell: 10%; HTT cytoprotect: -20%; ALDH1A1 block: 25µM*

What do the screens show for `O=C(COc1ccc(-c2ccccc2)cc1)N1CCCC1`?
HttQ103 aggreg: 24%[9.22 µM]; IMPase Li cell: 12%; HTT cytoprotect: 31%[10 µM]; ALDH1A1 block: 13µM*

How did COc1ccc(C(=O)[C@]2(C)C=C(c3ccc(OC)cc3)[C@H](C)C2)cc1 do in these assays?
HPGD inh: -7%; IMPase Li cell: 16%; HTT cytoprotect: 35µM*; ALDH1A1 block: 2%

What do the screens show for `O=C(CCNC(=O)c1ccccc1)Nc1ccc(F)c(Cl)c1`?
HttQ103 aggreg: 6%; HPGD inh: -7%; IMPase cell inh: -13; IMPase Li cell: 1%; HTT cytoprotect: 9%[10 µM]; ALDH1A1 block: 7%

Results for CCOC(=O)C1=C(c2cccc(Oc3ccccc3)c2)NC(=S)NC1C (configuration not stated) ?
HttQ103 aggreg: 11µM*; HPGD inh: -26%; IMPase cell inh: 0; IMPase Li cell: 35%[38.3 µM]; HTT cytoprotect: -9%; ALDH1A1 block: 0.32µM*

What do the screens show for `Cn1cc([N+](=O)[O-])c(C(=O)Nc2ccn(Cc3c(F)c(F)cc(F)c3F)n2)n1`?
HPGD inh: -11%; IMPase cell inh: 1; IMPase Li cell: 14%[38.3 µM]; HTT cytoprotect: 10µM*; ALDH1A1 block: 5%

How did COc1ccc(C(=S)N(C)C)cc1OC do in these assays?
HttQ103 aggreg: 14%; HPGD inh: 10µM*; IMPase cell inh: -6; IMPase Li cell: -9%[38.3 µM]; HTT cytoprotect: -14%; ALDH1A1 block: inconclusive

How did COCCNC(=S)NN(c1ccccc1)c1ccccc1 do in these assays?
HttQ103 aggreg: 12%; IMPase Li cell: 10%; HTT cytoprotect: -27%; ALDH1A1 block: 32µM*

Results for COc1cccc(/C=C/C(=O)Nc2ccc3[nH]c(=O)[nH]c3c2)c1 ?
HttQ103 aggreg: 5%; IMPase Li cell: 0%; HTT cytoprotect: -16%; ALDH1A1 block: inconclusive

Results for O=C(CN1CC[n+]2c(-c3cccs3)csc21)c1ccc(-c2ccccc2)cc1 ?
HttQ103 aggreg: 0%; IMPase Li cell: -13%; HTT cytoprotect: -35%; ALDH1A1 block: 8%

How did Cc1ccccc1C(=O)c1c[nH]c(C(=O)NCCc2ccccn2)c1 do in these assays?
HttQ103 aggreg: -23%; IMPase Li cell: 8%; HTT cytoprotect: 23%[10 µM]; ALDH1A1 block: 22µM*

How did Cc1ccc(Sc2c(O)c3ccccc3n(C)c2=O)cc1 do in these assays?
HttQ103 aggreg: 0%; HPGD inh: -9%; IMPase Li cell: 10µM*; ALDH1A1 block: -6%

What do the screens show for `O=C(c1ccccn1)N(c1ccccc1)C1(C(=O)NC2CCCCC2)CCCCC1`?
HttQ103 aggreg: 0%; IMPase Li cell: 5%; HTT cytoprotect: -17%; ALDH1A1 block: 5%

How did CCCCCCCCCCCCOCC1CO1 (configuration not stated) do in these assays?
HPGD inh: -4%; IMPase Li cell: 10%; HTT cytoprotect: 11%; ALDH1A1 block: inconclusive
